Screens deposited in PubChem BioAssay by National Center for Advancing Translational Sciences (NCATS).
Six1-Eya2 inh: qHTS Assay for Inhibitors of the Six1/Eya2 Interaction. Homeobox protein SIX1 (Homo sapiens) + Protein phosphatase EYA2 (Homo sapiens), …. AlphaScreen GST-Six1/His-Eya2 binding, biochemical; stronger effect = lower value. activity change, % (test concentration not listed). 0.56% of 360,000 active
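GST-Six1 + His-Eya2 (5X stock: 250/500 nM); Tris pH 8.0, 300 mM NaCl, 0.05% BSA, 0.02% Tween 20; GSH donor/Ni acceptor beads; 1 h 37 °C dark; AlphaScreen readout.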
CtBP-E1A blk: qHTS Assay for Inhibitors of the CtBP/E1A Interaction; CtBP / adenovirus E1A interaction (AlphaScreen); AlphaScreen GST-E1A/His-CtBP binding, 1536-well; stronger effect = lower value; activity change, % (no concentration beside the values); 0.49% of 340,000 active; AID 651724, 2012
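Homogeneous bead-based format: GST-tagged E1A captured on glutathione donor beads, His-tagged CtBP on nickel acceptor beads; compounds precede bead addition by 2 h at 37 °C.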
KCNH2 WT inh: qHTS for Inhibitors of KCHN2 3.1: Wildtype qHTS | Voltage-gated inwardly rectifying potassium channel KCNH2 (Homo sapiens), Q12809 | U2OS, BacMam KCNH2, thallium flux FluxOr; stronger effect = lower value | activity change, % at 1.84 µM | 0.37% of 340,000 active | AID 720551, 2013;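 active = maximum activity change below -70%; inconclusive = maximum activity change between -70% and -50%; inactive = maximum activity change above -50%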
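U2OS cells transduced with wild-type KCNH2 virus are loaded with FluxOr dye for 45 min, and thallium flux is measured in kinetic reads before and after stimulation buffer. Rate constants are normalized to DMSO controls.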
KCNH2 3.1 block: qHTS for Inhibitors of KCHN2 3.1: Mutant qHTS; Potassium voltage-gated channel subfamily H member 2, brain isoform KCNH2 3.1 (human); U2OS KCNH2 3.1, thallium flux FluxOr; stronger effect = lower value; activity change, % (tested at about 1.8 µM); 0.95% of 340,000 active;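 active = maximum activity change below -70%; inconclusive = maximum activity change from -70% to -50%; inactive = maximum activity change above -50%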;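 note: thallium influx rate constant from kinetic fluorescence after stimulation buffer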
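Thallium flux via FluxOr fluorescence (Red40 quencher, 45 min loading) in U2OS cells virally expressing the KCNH2 3.1 isoform (1.77 x 10^8 /mL virus, overnight at 37 C). Rate constants from 2-min kinetic reads post-stimulation, normalised to positive and negative controls.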
KDM4E inh: qHTS Assay for Inhibitors of Human Jumonji Domain Containing 2E (JMJD2E); Lysine-specific demethylase 4E (Homo sapiens), B2RXH2; JMJD2E catalytic domain, FDH-coupled NADH fluorescence (FDH is formaldehyde dehydrogenase); Potency, µM (titrated, usually from 57.1 µM), for inactives: at the top dose activity change, negative = inhibition, hits mostly inhibitors; 1.6% of 230,000 active; active = well fitted inhibition curve with a large enough effect, not every such curve was filed as active; inconclusive = small, poorly fitted or top-dose-only effect, or another doubt; inactive = no such curve, though single readings can be large or run the other way;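 note: potency is the fitted concentration of half-maximal effect; 0% = wells with enzyme and -100% = buffer wells without enzyme; nearly all actives have a fitted effect of over 50% in size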
Target sequence (B2RXH2 1-337 limits assumed): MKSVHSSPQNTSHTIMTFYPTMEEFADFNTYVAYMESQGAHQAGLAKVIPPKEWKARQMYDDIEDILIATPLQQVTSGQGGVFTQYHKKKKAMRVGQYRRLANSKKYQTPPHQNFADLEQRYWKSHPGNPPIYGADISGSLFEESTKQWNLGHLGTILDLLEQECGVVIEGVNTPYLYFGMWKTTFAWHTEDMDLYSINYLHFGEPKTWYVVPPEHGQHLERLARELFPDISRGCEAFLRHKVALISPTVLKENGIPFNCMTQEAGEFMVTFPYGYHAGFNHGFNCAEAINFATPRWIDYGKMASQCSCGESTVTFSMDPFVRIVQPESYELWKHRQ
* = called active by the depositor; ? = inconclusive; · = no result given; ! = not confirmed by another sample. In the library only some 2% were active in any assay of this set; here they are far more common. Cut-off read from the data, not from the text of the source, unless noted: active = activity change below about -65%; inconclusive = mostly about -30% to -63%; inactive = weaker than that. Unless noted, % is set by controls: 0 for no effect and ±100 for the full control effect.

SMILES	Six1-Eya2 inh	CtBP-E1A blk	KCNH2 WT inh	KCNH2 3.1 block	KDM4E inh
CCOc1ccc(C(=O)N/N=C(\c2ccccc2)c2ccccn2)cc1	?	-67*	2	-21	-25%
Cc1ccc(C(C)C)c(OC(=O)/C=C/c2ccccc2)c1	108	196	-12	-91*	6%
COc1ccc(C(=O)Nc2nc3ccccc3[nH]2)cc1S(=O)(=O)N1CCCC1	?	-70*	4	-10	-1%
O=C(CCCC(=O)c1ccccc1)Nc1ccc(F)cc1	-1	4	8	-6	·
O=C(N/N=C/c1ccc(O)cc1)c1cc[n+](Cc2ccccc2)cc1	-22	0	17	14	-1%
O=C(NC1CC2CCCC(C1)N2S(=O)(=O)c1ccccc1)c1ccccc1 (stereo unspecified)	-1	0	18	-4	11%
O=C(CCN1CCOCC1)NNC(=O)Nc1cccc(C(F)(F)F)c1	-1	2	2	·	·
COc1cc(SC#N)ccc1N=Cc1c(C)[nH]n(-c2ccc(Cl)cc2)c1=O	-15	-6	1	-8	-6%
COc1cc2[nH]cc(C(=O)NCc3cccs3)c(=O)c2cc1OC	?	-73*	-28	3	·
COC(=O)CCC(=O)OC1(C)C(=O)C=C2C=C(C3CC3)N(Cc3ccc4c(c3)OCO4)C=C2C1=O (stereo unspecified)	-8	-2	0	8	16µM*!
C=CCC(NC(=O)c1ccc(C#N)cc1)C(=O)NCCC (stereo unspecified)	3	0	-14	7	·
COc1ccc(CN2CCNC(=O)C2CC(=O)NCc2cn3ccc(C)cc3n2)c(OC)c1 (stereo unspecified)	-5	-4	9	-7	?
OC(CN1CCCCC1)CN(c1ccccc1)c1ccccc1 (stereo unspecified)	-6	-10	38	-183*	?
COc1ccccc1N1CCN(/N=C/c2cccc(Cl)c2)CC1	?	-19	-11	-1	·
OCC1(CCc2ccccc2)CCCN(CCCc2ccccc2)C1 (stereo unspecified)	1	-4	?	-96*	·
COc1ccc(CC(N)c2csc(Nc3cc(NCCCO)ncn3)n2)cc1 (stereo unspecified)	-91*	-93*	·	·	·
CCOc1ccc(N=Nc2ccc(O)c3ncccc23)cc1	-13	?	4	0	·
Cc1cccc(N2CCN(C(=O)c3cc(S(=O)(=O)N(C)C)ccc3N3CCCC3)CC2)c1C	0	-1	-6	1	-20%
COc1cc(NC(=O)c2ccccc2Cl)ccc1NC(=O)c1cccs1	?	-8	-11	-1	-10%
COc1ccc(N=C2C(=Nc3ccc(OC)cc3)N(c3ccc(OC)cc3)C(=S)N2C)cc1	-69*	-80*	-8	-2	-4%
COc1ccc(NC(=S)N(CCN2CCOCC2)Cc2ccccc2F)cc1	8	-18	5	11	-5%
c1ccc(-c2nn[nH]n2)cc1	4	10	-4	-1	6%
O=S(=O)(c1ccc(Cl)cc1)N1CCN(c2nc(-c3cccs3)nc3ccccc23)CC1	2	-1	0	-90*	?
Cc1noc(C)c1S(=O)(=O)N1CCN(c2ccc([N+](=O)[O-])cc2)CC1	-3	·	-47	-80*	·
CC1Oc2ccccc2N(CC(=O)c2cccc(Cl)c2)C1=O (stereo unspecified)	4	12	0	-15	8%
SMILES	Six1-Eya2 inh	CtBP-E1A blk	KCNH2 WT inh	KCNH2 3.1 block	KDM4E inh
CCCCCOc1ccc(CSC(=N)N)cc1[N+](=O)[O-]	26	11	29	-96*	1%
C#CC(CC)(CC)NC(=O)/C=C/C(=O)O	0	-7	2	24	0%
CCOC(=O)C(=Cc1ccc(N(C)C)cc1)C(=O)c1ccccc1	4	8	·	·	·
COc1ccc(Nc2nnc(-c3ccc(C(N)=O)cc3)c3ccccc23)cc1	-83*	5	-6	11	·
Cc1cc(-c2csc(NCc3ccccc3)n2)c(C)n1C	-10	-6	-22	-3	28µM*
Cc1nc2ccc(C(=O)N/N=C/c3cc([N+](=O)[O-])ccc3O)cc2[nH]1	-92*	-92*	44	9	35µM*
O=C(CNC(=O)c1cnccc1C(F)(F)F)c1cccc(Cl)c1	0	-1	9	-4	-5%
O=C(/C=C/c1ccc(O)c(O)c1)OCCc1ccccc1	-26	0	-26	-1	20µM*
CC(NNC(=S)N1CCN(c2ccccn2)CC1)c1nccc2ccccc12 (stereo unspecified)	-92*	3	14	-13	·
CCC(=O)Nc1nonc1-c1nc2ccccc2n1Cc1cccc2ccccc12	-2	0	-16	-85*	?
COc1ccc2nc(COC(=O)c3cccs3)c(C(C)=O)[n+]([O-])c2c1	-1	·	6	-13	?
O=C(O)CCCc1ccc2c(c1)CCc1ccccc1-2	0	7	-1	4	·
Cc1c(Cl)c(C(=O)NNC(=S)Nc2ccc(F)cc2)nn1C	-17	-24	-3	·	20µM*
Cc1nc(SCc2ccccc2C#N)n[nH]1	3	·	-8	-13	·
CCCCCCCC(=O)N/N=C/c1ccncc1	-5	6	-6	20	-4%
Cc1cc(=O)n(C2CCS(=O)(=O)C2)[nH]1 (stereo unspecified)	11	1	-8	3	22µM*
CCCCn1c(SCC(=O)Nc2cccc(C)n2)nnc1-c1ccco1	1	0	-5	0	7%
Cc1noc(C)c1S(=O)(=O)NC(=O)C1(C)CCN1C(=O)c1ccc(C2CCCCC2)cc1 (stereo unspecified)	-1	9	·	·	·
CN(C)C(=O)c1cc2cc(Br)ccc2s1	2	0	1	11	6%
O=c1[nH]cnc2nn(-c3ccccc3)nc12	?	-65*	-1	11	?
COc1ccc(C(=O)NCCSC2CCCCC2)cc1	6	-4	-18	-112*	13%
